Experiments:
Type in all cases: functional
[1] = molecular target: Solute carrier family 2, facilitated glucose transporter member 1 (Homo sapiens) (UniProt P11166); assay: ST_JUDE_LEISH: Cytotoxicity at 2uM final concentration against transgenic Leishmania Mexicana promastigotes LmGLUT1 that are glucose transport deficient and complemented with the human glucose transporter GLUT1. Activity is measured by DNA content using SYBR green in vitro
[2] = molecular target: Hexose transporter 1 (Plasmodium falciparum) (UniProt O97467); assay: ST_JUDE_LEISH: Cytotoxicity at 2uM final concentration against transgenic Leishmania Mexicana promastigotes LmPfHT that are glucose transport deficient and complemented with the Plasmodium falciparum hexose transporter. Activity is measured by DNA content using SYBR green in vitro
[3] = molecular target: Glucose transporter (Leishmania mexicana) (UniProt O61059); assay: ST_JUDE_LEISH: Cytotoxicity at 2uM final concentration against transgenic Leishmania Mexicana promastigotes LmGT2 that are glucose transport deficient and complemented with the L. Mexicana glucose transporter 2. Activity is measured by DNA content using SYBR green in vitro

Sequence of Solute carrier family 2, facilitated glucose transporter member 1 (Homo sapiens) (P11166 whole entry): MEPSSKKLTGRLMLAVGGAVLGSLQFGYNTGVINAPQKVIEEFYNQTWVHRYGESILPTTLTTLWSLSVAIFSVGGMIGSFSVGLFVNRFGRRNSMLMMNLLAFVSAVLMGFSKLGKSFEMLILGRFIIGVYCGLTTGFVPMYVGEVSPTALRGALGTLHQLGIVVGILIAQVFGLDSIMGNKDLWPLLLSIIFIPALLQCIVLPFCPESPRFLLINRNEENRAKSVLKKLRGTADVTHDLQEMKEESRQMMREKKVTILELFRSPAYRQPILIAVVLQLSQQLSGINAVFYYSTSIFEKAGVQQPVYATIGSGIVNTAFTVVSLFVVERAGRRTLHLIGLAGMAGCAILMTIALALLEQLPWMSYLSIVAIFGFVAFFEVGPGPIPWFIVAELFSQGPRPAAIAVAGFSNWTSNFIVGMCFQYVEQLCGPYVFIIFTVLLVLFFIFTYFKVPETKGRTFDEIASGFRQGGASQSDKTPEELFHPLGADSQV

SMILES	inhibition [1] [%]	inhibition [2] [%]	inhibition [3] [%]
CCCCCc1cc(O)c2c(c1)OC(C)(C)C=C2C1=CCN(Cc2ccsc2)CC1	2.33	2.79	2.52
O=C(/C=C/c1ccc(Cl)c(Cl)c1)NCCCCCN1CCC(CCNC(=O)Cc2ccc(Cl)cc2)CC1	1.7	0.82	4.06
Nc1nccc2ccc(-c3ccsc3)cc12	5.2	3.92	4.09
O=S(=O)(Nc1cccc(CCN2CCCCC2CCN2CCCC2)c1)c1ccc(Oc2ccccc2)cc1 (stereo unspecified)	-2.34	1.13	-1.81
CN(C)CCC1CCN(CCS(=O)(=O)c2cccc(Nc3ccc(-c4cccc(F)c4)cn3)c2)CC1	-0.27	3.28	3.78
CN1CCC(N2CCN(CCOc3cc(NC(=O)/C=C/c4ccccc4Cl)ccc3Br)CC2)CC1	0.25	2.87	-1.82
CN(C)CCOc1ccc(NC(=O)Nc2ccnc3c(Br)cccc23)cc1Cl	0.71	0.76	-0.85
c1cc(CNC2CCN(CC3CCCCC3)CC2)cc(-n2ccnc2)c1	-0.57	-0.48	1.45
CCN(CC)/C(=N/C(=N)NCc1cccc(Cl)c1)NCCCCCCN/C(=N\C(=N)NCc1cccc(Cl)c1)N(CC)CC	4.23	4.83	2.27
CCc1ccc(Cc2cnc3nc(N)nc(N)c3c2C)cc1CC	-1.77	0.71	0.12
O=C(Cc1c[nH]cn1)Nc1ccc(-c2cccc(-c3nc4cc(C(F)(F)F)ccc4[nH]3)c2)cc1	-0.04	0.42	1.12
COc1ccc2nccc([C@@H](O)CN3CCC(NC(=O)c4ccc(C5(C(F)(F)F)N=N5)cc4)CC3)c2c1	14.3	24.5	40.7

— ChEMBL document CHEMBL3433997, “St. Jude Leishmania screening dataset” (2016)
